Reference: the supplement of paper PMC6555819

How the values were obtained:
Assay in all cases: PBM binding z-score (relative to random genomic background probes); higher = stronger binding; sequences stand for … in GC…GCGATTGACAGCGTAGAATGAAGG
[1] = tested on: FXR:RXRa (NR concentration 270 nM, RXRa partner concentration 90 nM)
How it was run: (§1)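 Ligand-free nuclear receptor dimers were bound for 1 h to custom Agilent 4×180K protein-binding microarrays. Detection used antibodies against each partner (one per run). Binding z-scores rest on regression-normalized fluorescence, with random background probes as the reference.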

[2] = tested on: LXRa:RXRa (NR concentration 270 nM, RXRa partner concentration 90 nM)
How it was run: as §1

[3] = tested on: LXRa homodimer (NR concentration 270 nM)
How it was run: as §1

[4] = tested on: LXRb:RXRa (NR concentration 270 nM, RXRa partner concentration 90 nM)
How it was run: as §1

[5] = tested on: LXRb homodimer (NR concentration 270 nM)
How it was run: as §1

[6] = tested on: PPARa:RXRa (NR concentration 270 nM, RXRa partner concentration 90 nM)
How it was run: as §1

[7] = tested on: PPARg:RXRa (NR concentration 180 nM, RXRa partner concentration 90 nM)
How it was run: as §1

[8] = tested on: PPARg:RXRa 270nM:90nM, anti-RXR (NR concentration 270 nM, RXRa partner concentration 90 nM)
How it was run: as §1

[9] = tested on: PPARg:RXRa 30nM:10nM, anti-RXR (NR concentration 30 nM, RXRa partner concentration 10 nM)
How it was run: as §1

[10] = tested on: PPARg:RXRa 90nM:30nM, anti-RXR (NR concentration 90 nM, RXRa partner concentration 30 nM)
How it was run: as §1

[11] = tested on: PPARg:RXRa DBDmut IVT, anti-RXR (DBD mutation: RXRa K156A/R161A, NR concentration 270 nM, RXRa partner concentration 90 nM)
How it was run: as §1

[12] = tested on: PPARg:RXRa IVT, anti-PPARg (NR concentration 270 nM, RXRa partner concentration 90 nM)
How it was run: as §1

[13] = tested on: PPARg DBDmut:RXRa IVT, anti-PPARg (DBD mutation: PPARg1 K132A/R137A, NR concentration 270 nM, RXRa partner concentration 90 nM)
How it was run: as §1

[14] = tested on: PPARg DBDmut IVT, anti-PPARg (DBD mutation: PPARg1 K132A/R137A, NR concentration 270 nM)
How it was run: as §1

[15] = tested on: PPARg homodimer (NR concentration 180 nM)
How it was run: as §1

[16] = tested on: PXR:RXRa (NR concentration 270 nM, RXRa partner concentration 90 nM)
How it was run: as §1

[17] = tested on: PXR homodimer (NR concentration 270 nM)
How it was run: as §1

[18] = tested on: RARa:RXR (NR concentration 270 nM, RXRa partner concentration 90 nM)
How it was run: as §1

[19] = tested on: RARa homodimer (NR concentration 270 nM)
How it was run: as §1

[20] = tested on: RARb:RXRa (NR concentration 270 nM, RXRa partner concentration 90 nM)
How it was run: as §1

Sequence	PBM binding z-score [1]	PBM binding z-score [2]	PBM binding z-score [3]	PBM binding z-score [4]	PBM binding z-score [5]	PBM binding z-score [6]	PBM binding z-score [7]	PBM binding z-score [8]	PBM binding z-score [9]	PBM binding z-score [10]	PBM binding z-score [11]	PBM binding z-score [12]	PBM binding z-score [13]	PBM binding z-score [14]	PBM binding z-score [15]	PBM binding z-score [16]	PBM binding z-score [17]	PBM binding z-score [18]	PBM binding z-score [19]	PBM binding z-score [20]
AATACAGGGTCCCTAGGCCAGAGTAGGTACGAAT	-0.341	-0.334	-0.145	-0.634	-0.575	-0.299	0.603	0.00679	0.133	0.0597	-0.243	0.245	-0.698	-1.31	-0.659	-0.49	-0.525	-0.409	0.104	0.138
TAAGACAGGTGAAGGTAACTCAGGTACGCAGTCG	0.669	1.42	0.116	0.904	1.51	0.916	1.01	1.38	1.67	1.57	0.644	1.64	0.53	0.465	0.394	0.257	0.588	0.526	0.631	1.51
CCTAGTAGGCCAGGGTCACTCAAGCATTTCGCTT	1.96	1.56	-0.322	2.01	-0.98	3.69	3.5	4.07	1.36	3.22	4.28	4.48	-0.152	-1.37	0.886	2.55	-0.126	2.8	-0.346	2.65
CCTACTGGGCCATTCATAGGTCATTGATCATATG	0.867	2.17	3.55	2	-0.0981	2.64	1.49	1.93	0.277	1.06	4.46	3.82	0.954	-0.204	1.33	1.8	0.411	2.11	0.376	1.88
CCTTACGGGACACTCCAGGTTATAGCATCGGAGT	0.0463	0.511	0.714	-0.359	-0.449	0.0174	0.619	-0.335	-0.0425	-0.27	0.616	0.708	-0.0587	-0.578	0.252	0.0254	0.23	0.561	-0.181	0.356
ATATCTAGGTAACAAGTTCAGTGAAAGAGAGGAC	0.903	1.07	0.574	0.857	0.917	3.32	5.22	4.43	2.41	4.16	6.96	6.85	2.71	2.4	1.51	1.64	1.49	0.979	1.72	1.58
AATACAGGGTCACAAGGCCAGAGTAGGTACGAAT	6.89	5.61	1.21	4.47	1.18	5.99	7.38	6.69	3.96	5.46	3.6	5.38	1.96	1.5	1.69	4.03	0.719	4.97	1.18	4.6
TAGCCTAGGTCGTGCGGGCCAGTATAGTGTCGGC	-0.111	-0.0321	-0.956	-0.439	-0.768	0.275	-0.525	-0.186	-0.812	-0.477	-0.622	0.425	-0.497	-1.13	-1.3	-0.419	-0.881	-0.166	-1.19	0.97
GGAACGAGGGCAAGTTGATAGCAGAGTTTGATGG	1.07	0.522	-0.269	0.278	-0.586	1.74	1.19	1.03	-0.0238	0.39	3.78	2.54	-0.0364	-0.551	0.361	0.937	0.84	0.145	-0.166	2.63
ATCTCTAGGTAAGGTTCAGTGAAAGATCGATAGA	0.902	1.26	0.551	1.07	1.03	1.4	1.25	2.17	0.962	1.9	1.52	1.27	1.88	0.757	1.1	0.838	0.974	1.21	1.79	1.34
TCATATAGGTAAAAGGTGAATGTCGGTGTGGTAA	1.81	1.79	0.481	1.93	0.156	5.2	8.83	8.55	8.35	9.06	5.52	5.08	1.42	1.7	1.98	1.71	0.679	2.97	1.84	1.86
AATGCAGGGTCACTAGGCCAGAGTAGGTACGAAT	6.22	4.62	0.0121	3.54	0.179	5.78	7.48	6.77	3.41	5.76	4.1	5.62	1.45	0.273	2.1	3.26	0.127	4.25	0.109	4.13
AGAACGAGGGCAATGAGTTGATAACACGGGTGGC	0.198	0.102	-0.716	-0.182	-0.584	1.28	1.84	0.983	0.0129	0.611	2.99	2.45	-0.222	0.293	-0.128	1.53	4.8	0.19	-0.633	2.05
AATACAGGGTCACTACGCCAGAGTAGGTACGAAT	6.43	4.99	1.13	4.16	1.17	5.41	6.19	5.01	2.58	3.89	2.98	4.51	2.04	1.71	2.16	3.28	0.564	4.53	1.63	4.17
CCGAGTAGGTTATGGGGCATTCCGGCAACGGTGA	0.0637	0.227	-0.224	0.574	-0.279	1.97	3.05	4.51	1.83	3.99	3.2	3.14	0.204	-0.0547	0.995	-0.218	-0.17	0.0767	0.0897	0.966
CGTCCAAGGTCATAGGAGGTCAGCGAAGACAGAT	7.87	7.84	5.46	6.23	1.15	6.44	6.36	5.99	2.57	4.9	3.34	4.77	0.336	-0.611	4.47	7.04	3.83	6.41	2.5	5.66
CAAACTAGGTCACCTGAAGGTCAAAGTCCGCATG	5.8	5.89	5.41	5.04	1.6	5.79	9.15	7.17	5.48	7.17	8.35	8.25	1.4	0.822	7.4	5.61	2.75	7.1	2.19	5.14
CCTGCTAGGTCCATGGTCAGCTAAAGCAGCTCGC	-0.648	-0.658	-0.744	-0.958	-0.563	-0.447	-0.772	-0.287	-1.2	-0.648	-0.414	-0.603	-1.47	-1.26	-0.704	-0.449	-1	-0.64	-1.05	0.441
TCCAGTAGGTTAGGGGCATTCAGAATGGCGTCGA	0.986	0.635	-0.245	1.19	-0.0601	1.72	1.87	3.55	2.86	3.05	3.35	2.67	-0.472	0.307	1.01	0.69	0.251	0.878	-0.317	1.22
ATATGTAGGTTAGCCGGGGTCATTCAGACTAGGC	5.13	5.67	3.14	4.72	0.687	5.6	6.59	5.96	3.47	5.29	7.11	6.89	1.14	1.79	2.77	6.72	4.32	6.2	0.664	3.31
CATACTAGGTCACAGAGGTCAAAGTCCGTGCGTA	6.69	6.83	7.84	6.16	2.94	6.09	8.98	7.72	5.14	7.44	7.7	8.21	1.7	0.913	4.99	6.49	11.3	6.62	2.6	5.27
TGTCAAAATTCAAAGGTAACGTAAGTATCCACAC	0.567	0.663	-0.00824	0.809	0.161	1.13	0.99	1.47	0.972	1.39	-0.0151	1.31	0.599	1.21	0.821	0.362	0.426	1.04	0.683	0.953
AGTCAAAGTTCATCTAGGTAACTTAAGATATGCT	6.76	6.19	5.17	3.8	1.81	4.6	6.6	6.26	2.93	5.64	1.01	3.43	1.87	1.38	4.01	5.28	7.67	3.91	1.85	4.6
GCGACTGGGGCAACAGCAGGTTACCATAACTTAA	0.03	1.28	-0.408	0.734	-0.94	1.25	1.43	1.47	-0.0459	0.485	4.72	3.85	-0.661	-0.485	0.0811	0.146	-0.288	0.56	-0.561	1.02
GCTTGTCGATCAAGGTTAAGAAAGACTAAGCTAA	0.467	0.896	-0.687	0.589	-0.963	1.17	-0.154	0.57	0.0048	0.112	-0.33	0.582	0.163	0.0381	-0.626	0.592	-0.652	0.89	-0.654	0.682
ATCTCTAGGTCAAGATAGTTCAGTGAATGCAAAT	3.96	6.31	4.48	3.62	1.93	4.23	4.92	4.63	2.03	3.66	6.08	6.47	1.92	2.11	2.05	5.27	1.48	3.29	1.32	4.26
GGAACGAGGGCAAGTTAATAGCAGAGTTTGATGG	0.629	0.178	-0.0244	0.334	-0.49	1.53	1.14	0.86	0.37	0.378	3.46	2.52	0.284	-0.167	0.47	0.548	0.977	0.427	-0.189	2.26
TGAATGAGGTTTTAAGATCAGGGAACGTTGCAAA	-0.288	-0.516	-0.631	-0.358	-0.602	0.0128	-0.186	0.12	0.000594	0.043	-0.427	-0.0166	-0.325	-0.224	0.0827	-0.0619	-0.319	0.152	0.043	-0.198
ATACCAAGGTGAGCGTGAGGTCGTTGATACTAAC	1.64	1.3	0.0516	1.31	-0.401	2.05	1.03	0.903	0.0304	0.391	1.54	2.2	0.262	-0.46	0.827	3.26	0.571	2.34	0.154	1.97
